Pf Dd2 inh: Plasmodium falciparum Dd2 growth inhibition; P. falciparum Dd2 growth, SYBR Green, 72 h; 4.3% of 120,000 active; AID 1347417; Potency, µM (doses to about 28.9 µM), for the others: at the highest dose activity, negative = inhibition, actives largely listed as inhibitors; active = well fitted inhibition curve with a large enough effect;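 note: plate controls were DMSO vehicle for no effect and reference drug for full effect; nearly all actives have a fitted effect of over 65% in size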
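Readout: SYBR Green fluorescence, 485 nm excitation, 535 nm emission, after ~16 h lysis at 37C. Before that, Dd2-infected red cells (2.5% hematocrit) grew 72 h with compound, 29 uM top final concentration.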
An asterisk follows results filed as active; i = inactive; [ ] = another dose, or the depositor's remark. Many of the other results were omitted from the sample, so hits are more common in it than they were. Potency is the fitted concentration of half-maximal effect.

SMILES | Pf Dd2 inh
CCn1cc(S(=O)(=O)N2CCC(C(=O)N3CCCCCCNC(=O)CC3)CC2)cn1 | 2%
CNC(=O)[C@@H]1C[C@H](Oc2cccnc2)CN1C(=O)c1ccco1 | 0%
COc1ccc(-c2nc3ccccc3s2)cc1NC(=O)COc1ccc(C)cc1 | 10%
Fc1ccccc1-c1noc(NCc2ccccc2)n1 | -4%
N#Cc1ccc(C(=O)N2CCCN(C(=O)C3CC3)C(c3ccccc3)CC(=O)NCC2)cc1 (stereo not given) | -11%
O=C(O)Cn1ccc2cc(OCCc3cccc(-c4ccc(F)cc4)c3)cnc21 | -23%[44.1 µM]
O=C1CCN(S(=O)(=O)c2ccccc2)CCCN(S(=O)(=O)c2ccc3c(c2)CCC3)CCN1 | 3.5µM*
O=C(NC[C@H]1O[C@@H]2C[C@@H](CC(=O)N3CCOCC3)O[C@@H]2[C@@H]1O)Nc1ccc(F)cc1 | 2%[44.1 µM]
COc1ccc(CN2CCOC[C@H](Oc3ccccc3)C2)cc1 | 7.1µM*
CNc1cc(C2CC(NC(=O)COc3ccc(Cl)cc3C)C2)nc(N)n1 (stereo not given) | 7.9µM*
Cc1cnc(-c2ccccc2)n1C1CCCNC1 (stereo not given) | 6.3µM*
O=C(Nc1ccsc1)N[C@H]1C[C@H]2C(=O)NC[C@@H](CCC(=O)N3CCOCC3)N2C1 | 32%[44.1 µM]
c1cncc(-c2cc(-c3ccc4cn[nH]c4c3)cn3cncc23)c1 | -10%[44.1 µM]
O=C1CC(c2noc(-c3ccc(Cl)cc3)n2)CN1c1ccc(F)cc1 (stereo not given) | 126%
CCOc1ccc(S(=O)(=O)N(CC(=O)NCc2ccccc2OC)c2ccccc2)cc1 | 9%
COc1nccc(N2CCC(CC(=O)NCc3ccccc3F)CC2)n1 | -24%
O=C1CCN(C(=O)C2CCN(S(=O)(=O)Cc3cccc(F)c3)CC2)CCCCCCN1 | -20%
CC1=C[C@@H](CNC(=O)C2CC2)[C@H](C(C)C)C[C@H]1Cc1nc2ccncc2[nH]1 | -19%[44.1 µM]
COc1ccc(C2C=C(c3ccccc3)Nc3nc(NC(=O)c4ccc(C)cc4)nn32)cc1 (stereo not given) | 13µM*
CC(C)C(=O)N1C[C@@H]2CCCN3CCC[C@@H]([C@H]23)[C@H]1CCCC(=O)NCC1CC1 | -1%
Cc1ccc(C(=O)NC2CCN(c3cn[nH]c(=O)c3)CC2)cc1F | -6%
CN(c1ncccc1CNC(=O)CN1CCCC1=O)C1CCCCC1 | -4%
CCc1cccc(-n2nnnc2N2CCN(C(=O)NC3CCCCC3)CC2)c1 | 15%
CC1=C(C(=O)Nc2ccc(C)cc2C)C(c2cccs2)n2nc(SCc3cccc(C)c3)nc2N1 (stereo not given) | -7%
CC(C)COC(=O)/C(C#N)=C\c1ccc(-c2ccccc2Cl)o1 | 1.1µM*
SMILES | Pf Dd2 inh
CCC(=O)N1CC(=O)Nc2ccc(C)cc2C1c1ccc(F)cc1 (stereo not given) | 2%
COc1cccc(CNC(=O)C2CCN(c3cn[nH]c(=O)c3)C2)c1OC (stereo not given) | -20%
COc1ccccc1/C=C/CN1CCCC(CNC(=O)COc2ccccc2OC)C1 (stereo not given) | 7.9µM*
Cc1ccc(C#N)c(N2CCN(C3CCCC3)C(CCO)C2)n1 (stereo not given) | -20%
COc1ccc(NC(=O)C2CCN(C(=O)c3ncn4c3COC(c3ccccc3)C4)CC2)cc1OC (stereo not given) | i
Cc1ccc(NC(=O)CN2C(=O)CCSc3ccc(S(=O)(=O)N4CCCC4)cc32)cc1C | 13%
Cc1ccc(S(=O)(=O)N2CCCC(CCC(=O)NC3CCS(=O)(=O)C3)C2)cc1 (stereo not given) | 4%
CN1[C@@H](CCC(=O)N2CCCC2)CNC(=O)[C@@H]2[C@H]1CCN2Cc1nc2ccccc2n1C | -6%
Fc1ccc(F)c(CN2CCC(Oc3ccccc3-c3nc(C4CCOCC4)no3)C2)c1 (stereo not given) | 4.5µM*
COc1cccc(-c2cnc3[nH]cc(CC(=O)N4CCN(C)CC4)c3c2)c1 | i
O=C(NCCCN1CCCC1=O)C1CN(S(=O)(=O)c2ccccc2)CC12CCCCC2 (stereo not given) | 34%
COc1cccc(C(=O)N2C(C(=O)NCc3ccccc3)COC23CCN(C(=O)C2CC2)CC3)c1 (stereo not given) | -23%
COc1cc(=O)n2c(c1C(=O)Nc1ccc(F)cc1Cl)CCCC2 | 32%
COc1ccc(C(=O)/C=C/c2cn(CC(O)CN3CCc4ccccc43)c3ccccc23)cc1 (stereo not given) | -3%
COCCN(CC1CC1)C(=O)c1ccc2nc(-c3ccc(F)cc3)cn2c1 | -15%
Cc1cc2nn(-c3ccccc3)nc2cc1NC(=O)c1cccc2c(Cl)cccc12 | 46%
O=C1CCN(S(=O)(=O)c2ccccc2)CCCN(C(=O)c2ccc3ccccc3n2)CCN1 | 11µM*
c1ccc(CCc2nc3nccc(-c4ccco4)n3n2)cc1 | -10%
COc1ccccc1NC(=O)Cn1c(=O)c(-c2noc(C)n2)c2n(c1=O)CCCC2 | 29%
CN(CC1CCOCC1)C(=O)c1cccc(F)c1 | 38%
Cc1nc(C2CC(NC3CCN(c4ccccc4F)CC3)C2)cc(=O)[nH]1 (stereo not given) | -8%
O=C(O)C1CC2(CCN(C(=O)Cc3ccc4c(c3)OCO4)CC2)CN1 (stereo not given) | -10%
